Measured values as given in PubChem BioAssay (Tox21).
Results filed as inconclusive are left out. Activity calls are given as the source filed them. Unless noted, the call rests on the fitted dose curve; in most records, active means well fitted curve in the direction sought with a large enough effect in the repeat runs; inconclusive means weak or mixed curves; inactive means no such curve, though single readings can be large; an effect the other way counts as inactive or inconclusive.

What was measured:
[1] = target: Thyrotropin-releasing hormone receptor (Homo sapiens) (UniProt P34981); assay: qHTS assay to identify small molecule agonists of the thyrotropin-releasing hormone receptor (TRHR) signaling pathway (AID 1346891; calls by dose curve;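 further: HEK293 cells expressing TRHR with calcium dye readout; series mostly up to about 58 µM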)
Method in brief: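 Overnight-plated (18 h, 37 °C, 5% CO2) TRHR-Hek293 cells; 2 h calcium dye at 37 °C; compound in DMSO; 3-min kinetic fluorescence read.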

[2] = Human pregnane X receptor (PXR) small molecule agonists, qHTS cell viability counter screen (AID 1346977); further: nearly all actives have a fitted effect of over 50% in size; further: potency means the concentration at half of the fitted maximal effect
Method in brief: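 After a 5hr pre-incubation, PXR-Luc HepG2 cells received compounds plus positive control in DMSO and were kept 24hr at 37C. Cell viability was quantified by fluorescence from CellTiter-Fluor added for the final hour.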

[3] = Caspase-3/7 induction in HepG2 cells by small molecules, qHTS assay (AID 1346978); further: nearly all actives have a fitted effect of over 15% in size
Method in brief: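 Caspase-3/7 induction was measured by Caspase-Glo 3/7 luminescence (30 min, room temperature) after a 17 hr compound exposure of wild-type HepG2 cells seeded at 2,000 per well and pre-incubated 5 hr.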

[4] = Caspase-3/7 induction in CHO-K1 cells by small molecules, qHTS cell viability counter screen (AID 1346979); further: nearly all actives have a fitted effect of over 35% in size; further: potency means the concentration at half of the fitted maximal effect
Method in brief: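 Multiplexed with Caspase-Glo 3/7 in CHO-K1 cells, this counter screen added CellTiter-Fluor after 16hr of compound exposure and recorded fluorescence 1hr later.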

[5] = Caspase-3/7 induction in CHO-K1 cells by small molecules, qHTS assay (AID 1346980); further: nearly all actives have a fitted effect of over 15% in size
Method in brief: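 Luminescent Caspase-Glo 3/7 read (30min, room temperature) quantified apoptosis induction. Cells were wild-type CHO-K1, treated with compound for 17hr at 37 C and 5% CO2.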

[6] = Caspase-3/7 induction in HepG2 cells by small molecules, qHTS cell viability counter screen (AID 1346981); further: nearly all actives have a fitted effect of over 30% in size; further: potency means the concentration at half of the fitted maximal effect; on activity change, negative = cytotoxicity: series mostly up to about 92 µM
Method in brief: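 In this quantitative HTS counter screen, compounds delivered in DMSO were left on unmodified HepG2 cells for 16 hr at 37 C. Viability was then determined fluorometrically with CellTiter-Fluor, in parallel with caspase-3/7 induction in the same wells.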

[7] = target: Nuclear receptor subfamily 1 group I member 2 (Homo sapiens) (UniProt O75469); assay: Human pregnane X receptor (PXR) small molecule agonists, qHTS assay (AID 1346982); further: nearly all actives have a fitted effect of over 35% in size; further: potency means the concentration at half of the fitted maximal effect
Method in brief: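 Reporter HepG2 cells expressing PXR-Luc are cultured in charcoal-stripped FBS (5%), treated with compounds for 24 hr at 37 C, and assayed by ONE-Glo luminescence after 30 min at room temperature.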

[8] = target: Cytochrome P450 2D6 (Homo sapiens) (UniProt P10635); assay: Cytochrome P450 Family 2 Subfamily D Member 6 (CYP2D6) small molecule antagonists: luciferase reporter qHTS assay (AID 1671196); further: series mostly up to about 120 µM; nearly all actives have a fitted effect of over 50% in size
Method in brief: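 Test chemicals meet CYP2D6 plus proluciferin substrate (10 min, RT); NADPH regenerating solution then drives turnover for 1 h. Detection reagent halts the reaction; luminescence measured after 20 min.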

[9] = target: Cytochrome P450 2C19 (Homo sapiens) (UniProt P33261); assay: Cytochrome P450 Family 2 Subfamily C Member 19 (CYP2C19) small molecule antagonists: luciferase reporter qHTS assay (AID 1671197); further: nearly all actives have a fitted effect of over 65% in size; further: potency means the concentration at half of the fitted maximal effect; on activity change, negative = inhibition: series mostly up to about 120 µM
Method in brief: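 First, compounds are pinned into enzyme-substrate mix and held 10 min at room temperature. Second, NADPH regeneration solution is added and plates incubate 1 h at 37C. Third, detection reagent is added and luminescence read after 20 min.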

[10] = target: Cytochrome P450 2C9 (Homo sapiens) (UniProt P11712); assay: Cytochrome P450 Family 2 Subfamily C Member 9 (CYP2C9) small molecule antagonists: luciferase reporter qHTS assay (AID 1671198); further: nearly all actives have a fitted effect of over 50% in size; further: potency means the concentration at half of the fitted maximal effect; on activity change, negative = inhibition: series mostly up to about 120 µM
Method in brief: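 Enzyme-substrate mix preincubated with compound 10 min at room temperature; reaction started with NADPH regeneration solution, 1 h 37C. Luminescent luciferin product read after 20 min detection reagent.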

[11] = target: Cytochrome P450 1A2 (Homo sapiens) (UniProt P05177); assay: Cytochrome P450 Family 1 Subfamily A Member 2 (CYP1A2) small molecule antagonists: luciferase reporter qHTS assay (AID 1671199); further: series mostly up to about 120 µM; nearly all actives have a fitted effect of over 50% in size
Method in brief: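 Steps: enzyme-substrate mix dispensed; test compounds and furafylline control pinned in; 10 min room temperature; NADPH regeneration solution added, 1 h; reaction stopped with luciferin detection reagent; luminescence read after 20 min.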

[12] = target: Voltage-gated inwardly rectifying potassium channel KCNH2 (Homo sapiens) (UniProt Q12809); assay: Human Ether-a-go-go-Related Gene (hERG) channel small molecule antagonists: fluorescence cell-based qHTS assay (AID 1671200)
Method in brief: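 Cell line hERG-U2OS; dye FluxOR II, 1 h RT dark; Tl+ stimulus; ex 480/em 540 nm, read each second for 2 min.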

[13] = target: Cytochrome P450 3A4 (Homo sapiens) (UniProt P08684); assay: Cytochrome P450 Family 3 Subfamily A Member 4 (CYP3A4) small molecule antagonists: luciferase reporter qHTS assay (AID 1671201)
Method in brief: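 Room-temperature assay throughout: 10 min compound–enzyme/substrate preincubation, 1 h reaction after NADPH regeneration solution, 20 min detection. Luciferin formed from proluciferin substrate is quantified by luminescence.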

[14] = target: Nuclear receptor subfamily 1 group I member 2 (Rattus norvegicus) (UniProt Q9R1A7); assay: Rat pregnane X receptor (rPXR) activation by small molecules, qHTS assay (AID 1346983); conditions: rPXR luciferase reporter cells, One-Glo luminescence, 24 h; max activation: stronger effect = higher value; further: nearly all actives have a fitted effect of over 20% in size
Method in brief: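 Luminescent readout (One-Glo luciferase, 30 min room temperature) followed 24 hr compound treatment at 37 C of rPXR cells plated 2,000 per well and preincubated 5hr; qHTS format with compounds delivered in DMSO.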

[15] = target: Nuclear receptor subfamily 1 group I member 2 (Homo sapiens) (UniProt O75469); assay: CYP3A4 induction through human pregnane X receptor (PXR) by small molecules, qHTS assay (AID 1346984); further: nearly all actives have a fitted effect of over 40% in size
Method in brief: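 Induction measured in HepG2-based DPX-2 cells co-expressing human PXR and a CYP3A4 promoter-driven luciferase. After a 24-hour compound exposure, cells received CYP3A4 luciferin substrate at 3uM final for 3 hours, and light output was then recorded.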

[16] = target: Nuclear receptor subfamily 1 group I member 2 (Homo sapiens) (UniProt O75469); assay: Human pregnane X receptor (PXR) activation by small molecules, qHTS assay (AID 1346985); further: nearly all actives have a fitted effect of over 40% in size
Method in brief: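 DPX-2 cells (HepG2 co-transfected with a PXR response element and a CYP3A4-promoter luciferase construct) were seeded at 2,000 per well, rested 5 hr at 37C, then exposed to DMSO-dissolved compounds for 24 hr. Activation was read as luciferase luminescence.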
On the % scale 0 is the no-effect control and ±100 the full control effect.

Chain of Cytochrome P450 1A2 (Homo sapiens) (P05177 whole entry, looked up): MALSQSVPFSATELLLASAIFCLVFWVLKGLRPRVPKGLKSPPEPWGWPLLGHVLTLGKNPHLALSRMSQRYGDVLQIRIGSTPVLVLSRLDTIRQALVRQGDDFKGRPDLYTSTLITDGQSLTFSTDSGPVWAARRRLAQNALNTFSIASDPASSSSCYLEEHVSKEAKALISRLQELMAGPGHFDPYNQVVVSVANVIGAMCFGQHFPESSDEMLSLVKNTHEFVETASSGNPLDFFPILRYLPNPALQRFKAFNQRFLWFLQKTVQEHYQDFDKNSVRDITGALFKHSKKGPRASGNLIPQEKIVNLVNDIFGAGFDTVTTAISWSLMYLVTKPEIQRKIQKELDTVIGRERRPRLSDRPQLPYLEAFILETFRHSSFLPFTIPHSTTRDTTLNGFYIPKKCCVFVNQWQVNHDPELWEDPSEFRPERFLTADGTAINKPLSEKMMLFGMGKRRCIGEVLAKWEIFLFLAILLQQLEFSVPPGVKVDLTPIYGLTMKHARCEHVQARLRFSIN
Chain of Cytochrome P450 2D6 (Homo sapiens) (P10635 whole entry, looked up): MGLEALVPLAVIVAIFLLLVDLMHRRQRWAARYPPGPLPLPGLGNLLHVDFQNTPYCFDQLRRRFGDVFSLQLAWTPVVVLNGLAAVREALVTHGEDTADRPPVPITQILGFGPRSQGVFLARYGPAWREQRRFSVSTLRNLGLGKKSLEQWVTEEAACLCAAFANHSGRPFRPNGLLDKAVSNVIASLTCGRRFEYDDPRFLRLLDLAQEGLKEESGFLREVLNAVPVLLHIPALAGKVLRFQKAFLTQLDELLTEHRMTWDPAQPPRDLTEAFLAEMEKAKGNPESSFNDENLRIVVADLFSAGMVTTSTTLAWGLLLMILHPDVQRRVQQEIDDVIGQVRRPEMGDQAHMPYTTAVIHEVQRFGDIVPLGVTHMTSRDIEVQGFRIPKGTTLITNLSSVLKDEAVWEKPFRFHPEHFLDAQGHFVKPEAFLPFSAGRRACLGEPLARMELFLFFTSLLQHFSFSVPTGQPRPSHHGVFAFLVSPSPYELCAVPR
Chain of Nuclear receptor subfamily 1 group I member 2 (Homo sapiens) (O75469 whole entry, looked up): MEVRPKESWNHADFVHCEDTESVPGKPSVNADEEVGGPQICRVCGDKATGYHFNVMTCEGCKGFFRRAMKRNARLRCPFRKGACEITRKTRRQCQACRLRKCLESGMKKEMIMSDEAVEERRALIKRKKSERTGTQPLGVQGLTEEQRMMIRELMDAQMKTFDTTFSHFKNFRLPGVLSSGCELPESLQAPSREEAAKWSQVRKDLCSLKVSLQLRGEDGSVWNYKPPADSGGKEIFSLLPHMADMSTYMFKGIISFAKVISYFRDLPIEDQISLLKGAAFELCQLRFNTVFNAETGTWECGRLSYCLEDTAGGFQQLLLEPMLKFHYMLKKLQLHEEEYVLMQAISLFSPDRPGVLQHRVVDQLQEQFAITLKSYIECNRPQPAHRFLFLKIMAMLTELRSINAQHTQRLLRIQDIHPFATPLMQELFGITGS
Chain of Thyrotropin-releasing hormone receptor (Homo sapiens) (P34981 whole entry, looked up): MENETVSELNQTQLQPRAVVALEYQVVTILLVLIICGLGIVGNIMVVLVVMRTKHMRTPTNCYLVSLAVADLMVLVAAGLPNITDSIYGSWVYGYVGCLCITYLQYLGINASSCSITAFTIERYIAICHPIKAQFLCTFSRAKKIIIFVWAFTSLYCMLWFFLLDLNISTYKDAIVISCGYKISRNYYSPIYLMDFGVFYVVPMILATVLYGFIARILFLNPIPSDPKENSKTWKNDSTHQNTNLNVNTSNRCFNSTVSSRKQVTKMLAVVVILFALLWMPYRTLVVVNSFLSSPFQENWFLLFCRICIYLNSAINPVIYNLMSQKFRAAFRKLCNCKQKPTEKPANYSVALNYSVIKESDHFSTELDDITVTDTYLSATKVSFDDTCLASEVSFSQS
Chain of Cytochrome P450 2C9 (Homo sapiens) (P11712 whole entry, looked up): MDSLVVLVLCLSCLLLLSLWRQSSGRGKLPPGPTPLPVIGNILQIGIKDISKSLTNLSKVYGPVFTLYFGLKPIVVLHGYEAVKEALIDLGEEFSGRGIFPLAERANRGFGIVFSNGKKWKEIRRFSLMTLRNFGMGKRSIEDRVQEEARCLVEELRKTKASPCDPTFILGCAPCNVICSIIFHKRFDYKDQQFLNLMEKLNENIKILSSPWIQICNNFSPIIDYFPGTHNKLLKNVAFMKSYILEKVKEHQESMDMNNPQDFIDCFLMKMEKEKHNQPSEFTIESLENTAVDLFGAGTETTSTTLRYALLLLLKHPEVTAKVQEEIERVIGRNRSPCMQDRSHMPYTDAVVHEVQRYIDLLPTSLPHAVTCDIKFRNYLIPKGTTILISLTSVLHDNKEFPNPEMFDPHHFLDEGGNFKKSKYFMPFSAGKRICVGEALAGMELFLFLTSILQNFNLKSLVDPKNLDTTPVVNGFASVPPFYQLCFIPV
Chain of Nuclear receptor subfamily 1 group I member 2 (Rattus norvegicus) (Q9R1A7 whole entry, looked up): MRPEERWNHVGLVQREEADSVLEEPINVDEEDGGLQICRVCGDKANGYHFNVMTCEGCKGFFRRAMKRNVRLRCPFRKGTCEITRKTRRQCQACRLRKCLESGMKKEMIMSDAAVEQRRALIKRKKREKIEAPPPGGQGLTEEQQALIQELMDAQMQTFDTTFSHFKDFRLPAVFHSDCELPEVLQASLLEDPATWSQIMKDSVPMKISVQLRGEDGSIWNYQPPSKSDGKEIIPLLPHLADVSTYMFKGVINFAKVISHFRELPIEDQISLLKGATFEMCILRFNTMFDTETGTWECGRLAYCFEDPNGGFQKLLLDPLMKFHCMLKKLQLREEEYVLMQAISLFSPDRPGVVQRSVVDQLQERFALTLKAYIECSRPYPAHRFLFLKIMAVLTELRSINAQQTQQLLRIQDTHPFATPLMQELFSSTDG
Chain of Cytochrome P450 2C19 (Homo sapiens) (P33261 whole entry, looked up): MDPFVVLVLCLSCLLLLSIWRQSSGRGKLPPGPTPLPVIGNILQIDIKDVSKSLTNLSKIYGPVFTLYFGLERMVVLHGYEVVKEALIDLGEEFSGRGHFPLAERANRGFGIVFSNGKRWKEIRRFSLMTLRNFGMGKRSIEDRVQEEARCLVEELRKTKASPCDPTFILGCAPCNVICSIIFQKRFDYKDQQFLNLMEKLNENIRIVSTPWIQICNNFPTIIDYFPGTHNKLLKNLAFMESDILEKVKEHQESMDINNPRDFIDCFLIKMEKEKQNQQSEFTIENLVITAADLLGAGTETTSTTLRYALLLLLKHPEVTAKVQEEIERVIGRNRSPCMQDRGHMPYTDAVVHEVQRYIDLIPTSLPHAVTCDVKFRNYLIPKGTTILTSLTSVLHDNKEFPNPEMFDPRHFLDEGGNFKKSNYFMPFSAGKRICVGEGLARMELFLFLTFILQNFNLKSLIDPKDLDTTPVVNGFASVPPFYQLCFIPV
Chain of Voltage-gated inwardly rectifying potassium channel KCNH2 (Homo sapiens) (Q12809 whole entry, looked up): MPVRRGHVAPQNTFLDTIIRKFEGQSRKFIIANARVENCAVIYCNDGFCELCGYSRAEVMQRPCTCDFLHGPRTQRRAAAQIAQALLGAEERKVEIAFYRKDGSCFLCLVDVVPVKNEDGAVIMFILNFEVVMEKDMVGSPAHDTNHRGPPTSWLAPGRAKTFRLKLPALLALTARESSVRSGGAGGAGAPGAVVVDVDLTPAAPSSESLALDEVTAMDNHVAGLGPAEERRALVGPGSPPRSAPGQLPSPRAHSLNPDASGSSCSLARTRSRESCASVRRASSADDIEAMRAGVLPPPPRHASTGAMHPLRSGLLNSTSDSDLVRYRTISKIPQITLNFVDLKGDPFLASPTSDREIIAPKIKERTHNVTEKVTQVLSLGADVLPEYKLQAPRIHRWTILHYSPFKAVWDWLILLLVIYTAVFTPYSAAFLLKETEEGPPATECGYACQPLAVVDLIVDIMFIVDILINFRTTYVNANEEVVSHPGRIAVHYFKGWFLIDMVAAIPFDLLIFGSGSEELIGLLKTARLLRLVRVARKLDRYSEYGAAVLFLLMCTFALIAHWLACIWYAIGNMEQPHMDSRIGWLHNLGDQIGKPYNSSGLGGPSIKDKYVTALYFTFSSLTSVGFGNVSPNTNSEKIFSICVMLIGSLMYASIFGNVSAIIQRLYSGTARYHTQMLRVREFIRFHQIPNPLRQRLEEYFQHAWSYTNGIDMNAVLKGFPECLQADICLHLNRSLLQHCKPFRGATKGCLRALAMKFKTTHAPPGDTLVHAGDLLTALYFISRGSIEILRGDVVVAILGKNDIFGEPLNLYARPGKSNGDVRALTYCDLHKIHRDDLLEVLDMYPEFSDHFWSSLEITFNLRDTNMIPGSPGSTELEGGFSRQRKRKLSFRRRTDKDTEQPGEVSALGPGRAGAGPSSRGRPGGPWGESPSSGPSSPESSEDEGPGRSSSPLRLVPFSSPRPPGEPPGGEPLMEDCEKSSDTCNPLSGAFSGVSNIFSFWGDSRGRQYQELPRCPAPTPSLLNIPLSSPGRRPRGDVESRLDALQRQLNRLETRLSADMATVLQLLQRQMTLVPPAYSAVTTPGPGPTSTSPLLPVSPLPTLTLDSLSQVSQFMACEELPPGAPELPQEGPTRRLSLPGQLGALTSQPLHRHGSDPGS
Chain of Cytochrome P450 3A4 (Homo sapiens) (P08684 whole entry, looked up): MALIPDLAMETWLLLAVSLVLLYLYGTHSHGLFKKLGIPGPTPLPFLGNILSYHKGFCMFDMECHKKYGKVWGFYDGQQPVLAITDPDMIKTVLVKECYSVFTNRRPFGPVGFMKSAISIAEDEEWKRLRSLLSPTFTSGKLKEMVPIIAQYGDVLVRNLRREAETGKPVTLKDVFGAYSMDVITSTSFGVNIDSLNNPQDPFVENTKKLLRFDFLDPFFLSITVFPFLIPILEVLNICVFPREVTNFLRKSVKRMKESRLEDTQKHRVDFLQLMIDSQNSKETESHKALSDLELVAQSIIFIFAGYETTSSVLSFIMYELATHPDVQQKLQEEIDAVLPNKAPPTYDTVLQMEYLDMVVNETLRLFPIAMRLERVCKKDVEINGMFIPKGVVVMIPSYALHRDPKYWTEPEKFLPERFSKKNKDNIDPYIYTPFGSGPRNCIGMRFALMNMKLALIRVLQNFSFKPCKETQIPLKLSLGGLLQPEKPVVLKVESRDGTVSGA

CO[Si](C)(C)OC
inactive: Potency [1] | Potency [2] | Potency [3] | Potency [4] | outcome [5] | Potency [6] | Potency [7]

C=CCCC=C
inactive: Potency [1] | Potency [2] | Potency [3] | Potency [4] | outcome [5] | Potency [6] | Potency [7] | Potency [8] | Potency [9] | Potency [10] | Potency [11] | Potency [12] | Potency [13]

OCCN(CCO)CCN(CCO)CCO
inactive: Potency [1] | Potency [2] | Potency [3] | Potency [4] | outcome [5] | Potency [6] | Potency [7] | Potency [8] | Potency [9] | Potency [10] | Potency [11] | Potency [12] | Potency [13]

NC/C=C/C(=O)O
inactive: Potency [1] | Potency [2] | Potency [3] | Potency [4] | outcome [5] | Potency [6] | Potency [7] | max activation [14] -4.44% | Potency [15] | Potency [16] | Potency [8] | Potency [9] | Potency [10] | Potency [11] | Potency [12] | Potency [13]

CC1=NN(c2cc(Cl)c(S(=O)(=O)O)cc2Cl)C(=O)C1N=Nc1ccc(S(=O)(=O)O)cc1 (stereo unspecified)
active: Potency [2] 54.5 µM | Potency [4] 54.5 µM | Potency [6] 48.6 µM
inactive: Potency [1] | Potency [3] | outcome [5] | Potency [7] | Potency [8] | Potency [9] | Potency [10] | Potency [11] | Potency [13]

CC1(C)S[C@@H]2[C@H](NC(=O)C(C(=O)O)c3ccccc3)C(=O)N2[C@H]1C(=O)O (stereo partly specified)
inactive: Potency [1] | Potency [2] | Potency [3] | Potency [4] | outcome [5] | Potency [6] | Potency [7] | max activation [14] 0.938% | Potency [15] | Potency [16] | Potency [8] | Potency [9] | Potency [10] | Potency [11] | Potency [12] | Potency [13]

O=C(C(Cl)Cl)N1CCOC12CCCCC2
inactive: Potency [1] | Potency [3] | outcome [5] | Potency [8] | Potency [11] | Potency [12] | Potency [13]
active: Potency [2] 61.1 µM | Potency [4] 61.1 µM | Potency [6] 61.1 µM | Potency [7] 34.4 µM | Potency [9] 39.9 µM | Potency [10] 63.3 µM

CN1CCN(c2c(F)cc3c(=O)c(C(=O)O)cn(CCF)c3c2F)CC1
inactive: Potency [1] | Potency [2] | Potency [3] | Potency [4] | outcome [5] | Potency [6] | Potency [7] | max activation [14] -0.524% | Potency [15] | Potency [16] | Potency [8] | Potency [9] | Potency [10] | Potency [11] | Potency [12] | Potency [13]

C[C@@H]1CN(c2c(F)c(N)c3c(=O)c(C(=O)O)cn(C4CC4)c3c2F)C[C@H](C)N1
inactive: activation [1] -0.407% [at 11.8 µM] | activity change, negative = cytotoxicity [2] 5.72% [at 19 µM] | caspase activation [3] 0.598% [at 19 µM] | activity change, negative = cytotoxicity [4] 5.21% [at 19 µM] | caspase-3/7 activation [5] -1.56% [at 19 µM] | activity change, negative = cytotoxicity [6] -0.6% [at 19 µM] | activation [7] -7.57% [at 19 µM] | max activation [14] -3.87% | Potency [15] | Potency [16] | activity change, negative = inhibition [8] -4.41% [at 23.6 µM] | activity change, negative = inhibition [9] 45.2% [at 23.6 µM] | Potency [10] | activity change, negative = inhibition [12] -2.21% [at 15.8 µM] | activity change, negative = inhibition [13] -3.59% [at 23.6 µM]
